Source: PubChem BioAssay (NCATS)
Inconclusive results are not listed. Calls of active or inactive are those of the source. Unless noted, the call rests on the fitted dose curve; in most records, active means well fitted curve in the direction sought with a large enough effect; inconclusive means small, poorly fitted or top-dose-only effect, or another doubt; inactive means no such curve, though single readings can be large; an effect the other way counts as inactive or inconclusive.

Legend:
[1] = biological target: Alpha-galactosidase (Coffea arabica) (UniProt Q42656); assay: Counterscreen for Glucocerebrosidase Inhibitors: qHTS Assay for Coffee Bean alpha-Galactosidase at pH 4.5 (AID 957);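 further: series mostly up to about 77 µM; plate controls were enzyme alone for no effect and no enzyme for full effect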
Sequence of Alpha-galactosidase (Coffea arabica) (Q42656 whole entry, looked up): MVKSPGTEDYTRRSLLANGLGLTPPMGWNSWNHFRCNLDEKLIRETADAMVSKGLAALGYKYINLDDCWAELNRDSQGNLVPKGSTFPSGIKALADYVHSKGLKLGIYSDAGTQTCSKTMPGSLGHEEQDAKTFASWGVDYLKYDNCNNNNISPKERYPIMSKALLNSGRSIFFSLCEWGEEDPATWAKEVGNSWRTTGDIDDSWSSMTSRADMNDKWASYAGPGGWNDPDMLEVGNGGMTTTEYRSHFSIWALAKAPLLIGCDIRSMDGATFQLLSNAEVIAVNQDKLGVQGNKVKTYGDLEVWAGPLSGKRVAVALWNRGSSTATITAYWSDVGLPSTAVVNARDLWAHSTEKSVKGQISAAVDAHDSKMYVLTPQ
How it was run: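 Coffee bean alpha-galactosidase 2 nM, substrate 4-MU-alpha-Gal 80 uM, pH 4.5 citrate/Tween-20, 20 min RT. Cpd titration 0.7 nM–77 uM. Stop pH 10, fluorescence 365/440 nm; Hill-equation AC50.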

[2] = biological target: Alpha-galactosidase (Coffea arabica) (UniProt Q42656); assay: Counterscreen for Glucocerebrosidase Inhibitors: qHTS Assay for Coffee Bean alpha-Galactosidase at pH 5.9 (AID 998);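 further: plate controls were uninhibited enzyme for no effect and no-enzyme basal signal for full effect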
How it was run: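 Green coffee bean enzyme (2 nM) with 4-methylumbelliferyl alpha-D-galactopyranoside (80 uM) in 50 mM citric acid, 0.005% Tween-20, pH 5.9, 20 min at room temperature; compounds 0.7 nM–77 uM. Stopped at pH 10, fluorescence Ex365/Em440; Hill-fit AC50.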

[3] = Validation screen for inhibitors of Lassa infection (AID 463096; calls by dose curve; further: on the % scale 0 is the no-effect control and ±100 the full control effect)
[4] = Inducers of the Endoplasmic Reticulum Stress Response (ERSR) in human glioma: Validation (AID 504836); further: 0% is about no effect
How it was run: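 Stably transfected U87-MG glioma cells carrying a GRP78-based luciferase sensor; 16 h compound incubation. Luminescence end-point read 10 min after Bright-Glo addition at room temperature.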

[5] = qHTS for Inhibitors of the Functional Ribonucleoprotein Complex (vRNP) of Lassa (LASV) Arenavirus: LASV Primary Screen - GLuc reporter signal (AID 1347082; calls by dose curve; tested in HEK293 reporter line; further: series mostly up to about 57 µM; on the % scale 0 is the no-effect control and ±100 the full control effect; nearly all actives have a fitted effect of over 60% in size)
[6] = qHTS for Inhibitors of the Functional Ribonucleoprotein Complex (vRNP) of Lassa (LASV) Arenavirus: Viability assay - alamar blue signal for LASV Primary Screen (AID 1347083; calls by dose curve; tested in HEK293 reporter line; further: series mostly up to about 57 µM; on the % scale 0 is the no-effect control and ±100 the full control effect; nearly all actives have a fitted effect of over 80% in size)
[7] = qHTS for Inhibitors of the Functional Ribonucleoprotein Complex (vRNP) of Lymphocytic Choriomeningitis Arenaviruses (LCMV): Viability assay - alamar blue signal for LCMV Primary Screen (AID 1347085; calls by dose curve; tested in HEK293 reporter line; further: series mostly up to about 57 µM; on the % scale 0 is the no-effect control and ±100 the full control effect; nearly all actives have a fitted effect of over 80% in size)
[8] = biological target: Nucleoprotein (Lymphocytic choriomeningitis virus (strain Armstrong)) (UniProt P09992); assay: qHTS for Inhibitors of the Functional Ribonucleoprotein Complex (vRNP) of Lymphocytic Choriomeningitis Arenaviruses (LCMV): LCMV Primary Screen - GLuc reporter signal (AID 1347086; calls by dose curve; further: series mostly up to about 57 µM; on the % scale 0 is the no-effect control and ±100 the full control effect; nearly all actives have a fitted effect of over 70% in size)
Sequence of Nucleoprotein (Lymphocytic choriomeningitis virus (strain Armstrong)) (P09992 whole entry, looked up): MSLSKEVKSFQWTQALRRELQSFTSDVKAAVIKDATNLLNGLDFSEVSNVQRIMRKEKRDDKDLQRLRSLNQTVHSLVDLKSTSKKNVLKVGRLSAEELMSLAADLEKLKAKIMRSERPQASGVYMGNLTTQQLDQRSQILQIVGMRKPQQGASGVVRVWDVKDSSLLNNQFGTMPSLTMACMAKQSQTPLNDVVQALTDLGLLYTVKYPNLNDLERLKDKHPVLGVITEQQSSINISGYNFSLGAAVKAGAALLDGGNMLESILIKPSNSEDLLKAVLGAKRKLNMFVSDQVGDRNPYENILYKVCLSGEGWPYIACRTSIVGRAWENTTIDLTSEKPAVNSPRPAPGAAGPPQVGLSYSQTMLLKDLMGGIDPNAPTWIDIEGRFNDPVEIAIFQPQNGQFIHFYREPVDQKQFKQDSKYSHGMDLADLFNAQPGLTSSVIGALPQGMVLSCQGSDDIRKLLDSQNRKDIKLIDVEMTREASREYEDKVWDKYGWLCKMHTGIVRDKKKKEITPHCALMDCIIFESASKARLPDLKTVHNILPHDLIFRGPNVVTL

[9] = biological target: Voltage-gated inwardly rectifying potassium channel KCNH2 (Homo sapiens) (UniProt Q12809); assay: qHTS Assay for Small Molecule Inhibitors of the Human hERG Channel Activity (AID 588834);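 further: top concentration of the series differs between compounds; on the % scale 0 is the no-effect control and ±100 the full control effect; lower thallium flux fluorescence means stronger hERG block; nearly all actives have a fitted effect of over 50% in size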
Sequence of Voltage-gated inwardly rectifying potassium channel KCNH2 (Homo sapiens) (Q12809 whole entry, looked up): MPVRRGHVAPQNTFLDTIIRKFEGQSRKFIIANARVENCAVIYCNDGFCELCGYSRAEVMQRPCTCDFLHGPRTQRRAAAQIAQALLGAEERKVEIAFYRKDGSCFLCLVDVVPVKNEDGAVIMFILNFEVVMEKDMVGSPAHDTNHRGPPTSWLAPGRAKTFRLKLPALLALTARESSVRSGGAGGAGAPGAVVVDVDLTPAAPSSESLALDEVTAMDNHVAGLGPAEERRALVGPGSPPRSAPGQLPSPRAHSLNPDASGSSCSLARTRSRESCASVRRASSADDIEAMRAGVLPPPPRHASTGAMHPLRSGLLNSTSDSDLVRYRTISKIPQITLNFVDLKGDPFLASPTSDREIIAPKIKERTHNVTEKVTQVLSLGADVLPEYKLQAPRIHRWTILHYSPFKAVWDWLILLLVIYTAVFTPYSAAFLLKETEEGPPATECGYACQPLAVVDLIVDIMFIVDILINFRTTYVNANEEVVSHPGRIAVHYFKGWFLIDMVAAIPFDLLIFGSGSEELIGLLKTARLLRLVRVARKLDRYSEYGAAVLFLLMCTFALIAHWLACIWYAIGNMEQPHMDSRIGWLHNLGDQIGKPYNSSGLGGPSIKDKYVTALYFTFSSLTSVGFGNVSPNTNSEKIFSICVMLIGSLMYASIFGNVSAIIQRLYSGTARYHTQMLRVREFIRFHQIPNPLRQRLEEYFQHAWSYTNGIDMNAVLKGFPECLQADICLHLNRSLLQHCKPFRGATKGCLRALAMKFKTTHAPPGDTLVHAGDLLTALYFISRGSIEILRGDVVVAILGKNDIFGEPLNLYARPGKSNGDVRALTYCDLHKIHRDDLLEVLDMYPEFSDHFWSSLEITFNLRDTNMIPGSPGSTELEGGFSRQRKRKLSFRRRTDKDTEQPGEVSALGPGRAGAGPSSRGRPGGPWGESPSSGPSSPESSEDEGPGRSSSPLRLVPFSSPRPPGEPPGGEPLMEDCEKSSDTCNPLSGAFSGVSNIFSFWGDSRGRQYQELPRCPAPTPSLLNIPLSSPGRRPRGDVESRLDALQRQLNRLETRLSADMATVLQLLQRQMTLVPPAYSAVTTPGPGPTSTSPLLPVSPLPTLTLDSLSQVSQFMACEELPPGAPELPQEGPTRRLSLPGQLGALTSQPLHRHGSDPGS
How it was run: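 Measured: FluxOR fluorescence after thallium stimulation in U2OS cells transduced with hERG by baculovirus. Compounds pre-incubated around 10 min; medium Opti-MEM with 2% FCS. AC50 from Hill equation.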

[10] = biological target: Bile acid receptor (Homo sapiens) (UniProt Q96RI1); assay: qHTS assay for small molecule agonists of farnesoid X receptor signaling (AID 588527; calls by dose curve;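 further: series mostly up to about 77 µM; 0% = vehicle basal and 100% = reference agonist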); conditions: HEK293T FXR-UAS-bla, beta-lactamase ratio, 16 h; activation: stronger effect = higher value
Sequence of Bile acid receptor (Homo sapiens) (Q96RI1 whole entry, looked up): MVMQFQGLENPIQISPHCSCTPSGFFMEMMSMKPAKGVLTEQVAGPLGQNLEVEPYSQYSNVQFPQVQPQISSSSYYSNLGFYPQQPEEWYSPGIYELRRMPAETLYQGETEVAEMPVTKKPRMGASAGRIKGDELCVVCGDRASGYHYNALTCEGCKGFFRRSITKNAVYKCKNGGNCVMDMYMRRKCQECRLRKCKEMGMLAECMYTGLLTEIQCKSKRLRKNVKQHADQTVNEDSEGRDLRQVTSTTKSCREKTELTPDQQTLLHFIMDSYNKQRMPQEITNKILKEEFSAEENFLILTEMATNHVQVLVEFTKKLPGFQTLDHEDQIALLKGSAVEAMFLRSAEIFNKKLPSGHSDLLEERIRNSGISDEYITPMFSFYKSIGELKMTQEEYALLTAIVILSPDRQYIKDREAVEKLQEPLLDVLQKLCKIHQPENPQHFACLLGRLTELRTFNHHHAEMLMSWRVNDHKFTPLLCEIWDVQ
How it was run: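 Quantitative HTS used FXR-UAS-bla HEK293T cells with 16 h compound incubation at 37 C. EC50 values came from concentration-response curves normalized to chenodeoxycholic acid.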

[11] = biological target: Arylsulfatase A (Homo sapiens) (UniProt P15289); assay: qHTS screen for enhancers of Arylsulfatase A (ASA1): LOPAC Validation Assay (AID 720538); further: 0% is about no effect
Sequence of Arylsulfatase A (Homo sapiens) (P15289 whole entry, looked up): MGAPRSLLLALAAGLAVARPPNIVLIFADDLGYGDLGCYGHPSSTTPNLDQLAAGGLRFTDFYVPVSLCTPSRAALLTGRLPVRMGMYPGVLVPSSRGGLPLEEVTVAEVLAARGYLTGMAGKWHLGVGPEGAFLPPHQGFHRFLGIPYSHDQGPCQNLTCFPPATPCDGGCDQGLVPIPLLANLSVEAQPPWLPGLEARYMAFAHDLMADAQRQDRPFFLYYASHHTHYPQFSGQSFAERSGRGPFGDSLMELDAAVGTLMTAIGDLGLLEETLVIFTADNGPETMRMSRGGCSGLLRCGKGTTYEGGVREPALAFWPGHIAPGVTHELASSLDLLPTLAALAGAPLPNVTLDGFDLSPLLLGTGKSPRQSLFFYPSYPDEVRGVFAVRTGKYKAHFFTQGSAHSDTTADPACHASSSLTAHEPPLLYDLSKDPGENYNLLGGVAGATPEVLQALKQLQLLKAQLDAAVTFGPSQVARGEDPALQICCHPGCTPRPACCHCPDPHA
How it was run: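 First, ASA-I179S fibroblasts from an MLD patient adhered for 6 hrs. Next, compounds were added for 48h. Then pNCS substrate (0.5mM final) with lysis buffer reacted 14h at room temperature before NaOH stop and fluorescence measurement.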

N#C/C(=C\c1ccc(O)c(O)c1)C(=O)c1ccc(O)c(O)c1
inactive: outcome [1] | outcome [2] | Potency [3] | outcome [4] | Potency [5] | Potency [6] | Potency [7] | Potency [8]

Cn1c(=O)c2[nH]c(-c3ccccc3)nc2n(C)c1=O
inactive: outcome [1] | outcome [2] | Potency [3] | outcome [4] | Potency [5] | Potency [6] | Potency [7] | Potency [8]

O=C(O)c1cccnc1C(=O)O
inactive: outcome [1] | outcome [2] | Potency [3] | outcome [4] | Potency [5] | Potency [6] | Potency [7] | Potency [8]

CCCCCCCCCCC/C=C\C(C)(C)/C=C\CCCC(=O)O
inactive: outcome [1] | outcome [2] | Potency [3] | outcome [4] | Potency [5] | Potency [6] | Potency [7] | Potency [8]

N=C(N)c1ccc(N)cc1
inactive: outcome [1] | outcome [2] | Potency [3] | outcome [4] | Potency [5] | Potency [6] | Potency [7] | Potency [8]

O=[N+]([O-])c1cccc2c(Br)[nH]nc12
inactive: outcome [1] | outcome [2] | Potency [3] | outcome [4] | Potency [5] | Potency [6] | Potency [7] | Potency [8]

O=C(O)c1cc([N+](=O)[O-])ccc1NCCCc1ccccc1
inactive: outcome [1] | outcome [2] | Potency [3] | outcome [4] | Potency [5] | Potency [6] | Potency [7] | Potency [8]

Fc1ccc(CN(C2=NCCN2)c2c(Cl)cccc2Cl)cc1
inactive: outcome [1] | outcome [2] | Potency [3] | outcome [4] | Potency [5] | Potency [6] | Potency [7] | Potency [8]

CCCn1c(=O)c2c(ncn2C)n(CCC)c1=O
inactive: outcome [1] | outcome [2] | Potency [3] | outcome [4] | Potency [5] | Potency [6] | Potency [7] | Potency [8]

CCCN(CC1CC1)c1nc(C)nc(Nc2c(Cl)cc(Cl)cc2Cl)c1Cl
inactive: outcome [1] | outcome [2] | Potency [3] | outcome [4] | Potency [5] | Potency [6] | Potency [7] | Potency [8]

NCCCCN=C(N)N
inactive: outcome [1] | outcome [2] | Potency [3] | outcome [4] | Potency [5] | Potency [6] | Potency [7] | Potency [8]

CCCn1c(=O)[nH]c(=O)c2[nH]cnc21
inactive: outcome [1] | outcome [2] | Potency [3] | outcome [4] | Potency [5] | Potency [6] | Potency [7] | Potency [8]

N=C(N)c1ccccc1
inactive: outcome [1] | outcome [2] | Potency [3] | outcome [4] | Potency [9] | Potency [5] | Potency [6] | Potency [7] | Potency [8]

N[C@H](C(=O)O)[C@H](O)C(=O)O
inactive: outcome [1] | outcome [2] | Potency [3] | outcome [4] | Potency [5] | Potency [6] | Potency [7] | Potency [8]

NC(=O)c1ccccc1
inactive: outcome [1] | outcome [2] | Potency [3] | outcome [4] | activation [10] 0.288% | Potency [5] | Potency [6] | Potency [7] | Potency [8]

NCC(O)(CS(=O)(=O)O)c1ccc(Cl)cc1 (stereo not given)
inactive: Potency [3] | outcome [4] | Potency [5] | Potency [6] | Potency [7] | Potency [8]

CC(=O)[C@H]1CCC2C3CC=C4C[C@@H](OS(=O)(=O)O)CC[C@]4(C)C3CC[C@@]21C (stereo not given in full)
inactive: Potency [3] | outcome [4] | Potency [11] | Potency [5] | Potency [6] | Potency [7] | Potency [8]

CC(C)NC[C@H](O)COc1ccc(CC(N)=O)cc1
inactive: outcome [1] | outcome [2] | Potency [3] | outcome [4] | Potency [5] | Potency [6] | Potency [7] | Potency [8]

CCCCCCCCCCCCCCSCC(=O)O
inactive: outcome [1] | outcome [2] | Potency [3] | outcome [4] | activation [10] 0.99% | Potency [5] | Potency [6] | Potency [7] | Potency [8]

CCCn1c(=O)c2[nH]c(-c3ccc(S(=O)(=O)O)cc3)nc2n(CCC)c1=O
inactive: outcome [1] | outcome [2] | Potency [3] | outcome [4] | Potency [5] | Potency [6] | Potency [7] | Potency [8]

COCc1nc2c([nH]1)c(=O)n(C)c(=O)n2CC(C)C
inactive: outcome [1] | outcome [2] | Potency [3] | outcome [4] | Potency [5] | Potency [6] | Potency [7] | Potency [8]

N#C/C(=C\c1ccc(O)c(O)c1)C(=O)Nc1ccccc1
inactive: outcome [1] | outcome [2] | Potency [3] | outcome [4] | Potency [5] | Potency [6] | Potency [7] | Potency [8]

Cc1ccc2c(c1)C(N1CCN(C)CC1)=Nc1cccnc1N2
inactive: outcome [1] | outcome [2] | Potency [3] | outcome [4] | Potency [5] | Potency [6] | Potency [7] | Potency [8]

Cc1nc(N=Nc2ccc(C(=O)O)cc2)c(COP(=O)(O)O)c(C=O)c1O
inactive: outcome [1] | outcome [2] | Potency [3] | outcome [4] | Potency [5] | Potency [6] | Potency [7] | Potency [8]

CC(C)(C=O)Cc1cc(C(C)(C)C)c(O)c(C(C)(C)C)c1
inactive: outcome [1] | outcome [2] | Potency [3] | outcome [4] | Potency [5] | Potency [6] | Potency [7] | Potency [8]
